Screening data (PubChem)
In the library only some 12% were active in any assay of this set; here they are far more common.
Sfp PPTase inh = blocks B. subtilis Sfp PPTase activity; Potency, µM, inactives show largest response in the series, negative = inhibition, actives largely listed as inhibitors; Biochemical Sfp PPTase activity, qHTS; Q9F4F7; 3.5% of 310,000 active;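 also: the enzyme is Sfp with the accession as filed and its product quenches rhodamine fluorescence; 0% = enzyme reaction without inhibitor and -100% = no enzyme wells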
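After 15 min at room temperature with compound, 15 nM Sfp received 5 uM rhodamine-CoA plus 12.5 uM BHQ-2-ybbR (50 mM Hepes pH 7.6, 10 mM MgCl2). Rate came from the fluorescence difference over 30 min, ex 525/em 598 nm.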
G9a block = inhibitors of human histone lysine methyltransferase G9a | Potency, µM (top dose mostly 102 µM), for inactives: at the top dose activity, negative = inhibition, most hits filed as inhibitors | Q96KQ7 | G9a H3K9 monomethylation, AlphaScreen, 2 h | 8.8% of 350,000 active; also: % is scaled to controls: 0 for no effect and ±100 for the full control effect; nearly all actives have a fitted effect of over 75% in size
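Chemiluminescent proximity detection of H3K9 monomethylation, read after 10 min bead incubation in the dark. Reaction: 20 nM G9a, 500 nM biotin-H3K9 peptide, 20 uM SAM cofactor, 2 h, room temperature, following 15 min enzyme-compound preincubation.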
HP1b binding inh = blocks HP1-beta chromodomain binding to methylated histone tails | P83916 | AlphaScreen HP1-beta / biotin-H3K9me3 peptide binding | AID 540317 | Potency, µM (titrated, usually from 114 µM), for inactives: at the top dose activity change, negative = inhibition, usual class: inhibitors | 0.56% of 390,000 active; also: nearly all actives have a fitted effect of over 70% in size
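Compound inhibition of the preformed complex between 50 nM HP1-beta and 50 nM biotinylated H3K9me3 peptide was read by AlphaScreen. Buffer was PBS pH 7.4 with 0.01% Tween-20. Incubations ran 30 min at room temperature, with 10 ug/mL donor/acceptor beads.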
L3MBTL1 block = L3MBTL1 (human) inhibition; Potency, µM (highest dose often 57.1 µM), for the others: top-dose activity, negative = inhibition, hits mostly inhibitors; 0.66% of 230,000 active; AID 485360; AlphaScreen L3MBTL1–H3K9me1 peptide binding; also: % is scaled to controls: 0 for no effect and ±100 for the full control effect; nearly all actives have a fitted effect of over 60% in size
Target sequence (Q9Y468 whole entry, looked up): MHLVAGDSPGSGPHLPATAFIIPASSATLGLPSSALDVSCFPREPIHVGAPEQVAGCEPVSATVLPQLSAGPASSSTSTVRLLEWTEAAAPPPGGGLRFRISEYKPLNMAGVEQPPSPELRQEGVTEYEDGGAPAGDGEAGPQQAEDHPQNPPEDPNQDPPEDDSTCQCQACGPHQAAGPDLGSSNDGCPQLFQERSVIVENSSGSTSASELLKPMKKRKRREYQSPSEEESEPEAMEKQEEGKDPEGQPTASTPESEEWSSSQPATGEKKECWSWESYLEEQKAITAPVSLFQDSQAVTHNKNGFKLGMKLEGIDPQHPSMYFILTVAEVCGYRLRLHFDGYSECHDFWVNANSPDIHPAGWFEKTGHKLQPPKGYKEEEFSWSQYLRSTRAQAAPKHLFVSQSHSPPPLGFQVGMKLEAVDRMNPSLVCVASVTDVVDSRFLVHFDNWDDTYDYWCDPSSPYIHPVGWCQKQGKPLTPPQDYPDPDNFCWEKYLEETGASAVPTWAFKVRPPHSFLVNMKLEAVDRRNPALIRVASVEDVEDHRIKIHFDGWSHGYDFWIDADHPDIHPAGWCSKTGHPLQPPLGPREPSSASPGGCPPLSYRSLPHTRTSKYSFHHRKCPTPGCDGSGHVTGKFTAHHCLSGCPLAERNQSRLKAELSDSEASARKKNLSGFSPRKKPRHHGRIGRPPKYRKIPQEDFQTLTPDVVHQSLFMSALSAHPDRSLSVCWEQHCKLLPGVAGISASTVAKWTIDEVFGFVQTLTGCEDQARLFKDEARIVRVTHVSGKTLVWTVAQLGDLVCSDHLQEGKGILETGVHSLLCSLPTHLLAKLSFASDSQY
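AlphaScreen assay: L3MBTL1 (50 nM final) was preincubated 30 min at room temperature with biotinylated H3(1-15)K9me1 peptide (75 nM final), then 30 min with library compounds; streptavidin donor and nickel chelate acceptor beads (10 ug/mL final) added, 30 min dark.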
BAZ2B block = BAZ2B (human) inhibition; Q9UIF8; AlphaScreen BAZ2B-H3K14Ac peptide displacement; Potency, µM (top dose mostly 114 µM), without a hit: top-dose activity change, negative = inhibition, hits mostly inhibitors; 4.4% of 360,000 active; also: % is scaled to controls: 0 for no effect and ±100 for the full control effect; nearly all actives have a fitted effect of over 60% in size
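Compounds, titrated to a top concentration of 110 uM, were incubated 30 min at room temperature with preformed BAZ2B/acetyl-K14 H3 peptide complex (50 nM each). Proximity signal was measured by AlphaScreen after 20 min with beads.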
JMJD2A Tudor = inhibitors of human JMJD2A Tudor domain | O75164 | AID 504339 | AlphaScreen JMJD2A-Tudor / H3K4me3 peptide binding | Potency, µM (highest dose often 114 µM), inactives show at the highest dose activity change, negative = inhibition, actives largely listed as inhibitors | 4.4% of 390,000 active; also: % is scaled to controls: 0 for no effect and ±100 for the full control effect; nearly all actives have a fitted effect of over 50% in size
Numbers without * were called inactive; u = inconclusive; x = no result shown; [ ] = remark or other dose. Calls follow the shape of the dose curve; as a rule, active = well fitted curve in the direction sought with a large enough effect; inconclusive = small, poorly fitted or top-dose-only effect, or another doubt; inactive = no such curve, though single readings can be large; an effect the other way counts as inactive or inconclusive. Potency is read from the fitted curve at half-maximal effect.

SMILES	Sfp PPTase inh	G9a block	HP1b binding inh	L3MBTL1 block	BAZ2B block	JMJD2A Tudor
COc1ccccc1NC(=O)CSc1nncn2c1cc1sccc12	x	-24%[59 µM]	31%	x	-14%	-3%
O=C(NC(NCc1ccccn1)(C(F)(F)F)C(F)(F)F)c1ccco1	-5%	16%	26%	u	50µM*	0.71µM*
COc1cc(C(c2nnnn2C(C)(C)C)N2CCN(c3nc4ccccc4s3)CC2)ccc1O (stereo not given)	25µM*	2.2µM*	u	-1%	u	u
NC(=S)N/N=C1\CCOc2ccc(F)cc21	89µM*	x	15%	35%	-15%	-18%
CC(C)(C)c1ccc(C2C(C(=O)c3ccco3)=C(O)C(=O)N2CC2CCCO2)cc1 (stereo not given)	-6%	-11%[59 µM]	14%	x	-9%	-18%
CCN1C=C(Cc2cccs2)C2=C(C1)C(c1cccs1)C(C#N)=C(N)O2 (stereo not given)	-7%	u	-34%	u	35µM*	u
COc1ccc(N2CCN(CCCNC(=O)CN3CCN(Cc4ccccc4C)C3=O)CC2)cc1	-2%	u	u	-24%	32µM*	u
Cc1ccc(C)c(-n2c(-c3csc(C)c3)n[nH]c2=S)c1	17%	0.28µM*	-1%	x	-29%	22µM*
COc1cccc(CNC(=O)CCCN2C(=O)CSc3c2c(C)nn3-c2ccccc2)c1	x	-3%[59 µM]	53%	x	-15%	-15%
Cc1ccc(C(=O)NC(=S)Nc2cccc3nsnc23)cc1	14µM*	6.3µM*	15%	-3%	-34%	-4%
CC(C)CN(C(=O)CSc1nnc2ccccn12)C1CCS(=O)(=O)C1 (stereo not given)	x	11%[2.33 µM]	21%	-7%	-5%	-22%
O=C(Cc1cccs1)NCCN1CCOCC1	-13%	-3%[59 µM]	35%	6%	-9%	1%
CC1CCN(C(=O)c2c(NC(=O)c3ccccc3F)sc3c2CCC(C(C)(C)C)C3)CC1 (stereo not given)	x	1%[59 µM]	44%	x	1%	3%
CN1C(=O)/C(=C/c2ccccc2OCc2ccccc2)NC1=S	10%	u	5%	-8%	u	-22%
COc1cc2c(cc1OC)C(c1ccc(Cl)cc1)N(c1cccc(C#N)c1)C(=O)C2 (stereo not given)	x	1%[59 µM]	12%	x	-25%	-29%
CC(C)(C)C(=O)NCCCC(=O)O	5%	5%[12.7 µM]	x	x	x	x
COc1ccc([N+](=O)[O-])cc1-c1[nH]c(-c2ccc(C(=O)O)cc2)nc1-c1ccccc1	21%	u	-5%	-3%	u	u
Cc1ccc(C)c(C2=NNC(=NCc3ccccc3)SC2)c1	-108%	35µM*	-2%	x	-33%	-34%
Cn1c(=O)c(=O)n(C)c2cc(N3CCCC3)c(NS(=O)(=O)c3ccc(F)cc3)cc21	1%	40µM*	50%	x	-17%[57.1 µM]	-24%
CC(C)c1csc(CN2CCC(CO)(Cc3cccc(F)c3)CC2)n1	-4%	x	9%	0%	-14%	-13%
Cc1ccc2c(N)c(C(=O)N(c3ccccc3)c3ccccc3)sc2n1	u	14µM*	35%	-6%	-13%	-5%
CC1CCC(NC(=O)CN2C(=O)C3CCCN3c3ncc(Cl)cc32)CC1 (stereo not given)	10%	u	x	5%	6%	x
O=S(=O)(Cc1noc(-c2ccc(Cl)cc2)n1)Cc1ccco1	4µM*	x	-2%	-15%	u	-20%
O=S(=O)(c1ccc2c(c1)OCCO2)N1CCN(S(=O)(=O)c2ccc3nc(Cl)c(Cl)nc3c2)CC1	x	x	x	x	x	-6%
CCOCCn1c(=NC(=O)c2cc(Cl)sc2Cl)sc2cc(S(N)(=O)=O)ccc21	18%	8%[59 µM]	x	6%	-2%	x
SMILES	Sfp PPTase inh	G9a block	HP1b binding inh	L3MBTL1 block	BAZ2B block	JMJD2A Tudor
COC(=O)c1cc(C(C)=O)n2ccccc12	14%	1%[59 µM]	-6%	x	50µM*	-18%[11.4 µM]
Cc1cc(-c2n[nH]c(=S)n2/N=C/c2cccc([N+](=O)[O-])c2)n[nH]1	-24%	1.6µM*	u	1%	-12%	7.9µM*
COC(=O)c1ccc2c(=O)n(CCCN3CCOCC3)c(=S)[nH]c2c1	1%	u	21%	4%	-3%	-34%
CN(C(=O)COc1ccccc1)c1nnc(-c2cccnc2)s1	15%	-25%[12.7 µM]	20%	x	-16%	-8%
C=CCn1c[n+](CC(=O)c2ccc(Br)s2)c2ccccc21	-4%	2%	27%	-8%	-4%	-15%
Fc1ccc(-c2ccc(CNCc3ccccn3)o2)cc1	-2%	40µM*	15%	-20%	50µM*	50µM*
CCCn1c(=O)c2ccccc2n2c(SCC(=O)c3ccc(F)cc3)nnc12	-11%	3%[2.33 µM]	x	x	12%	x
CNC(=O)[C@]1(C)C[C@H]1[C@H](NC(=O)[C@]1(C)C[C@H]1[C@H](NC(=O)[C@]1(C)C[C@H]1[C@H](NC(=O)[C@]1(C)C[C@H]1[C@H](NC(=O)OCc1ccccc1)c1ccccc1)c1ccccc1)c1ccccc1)c1ccccc1	15%	x	x	x	x	x
C=CCN1c2ccccc2[C@]23C[C@@H](C(=O)OC)N(C(=O)c4cccs4)C2=NC(C(=O)OC)=C(C(=O)OC)[C@H]13	11%	u	-10%	x	u	u
Cc1ccccc1CSc1nc2ccsc2c(=O)n1CCC(C)C	x	16%[59 µM]	45%	x	3%	42%
CCCn1c(-c2ccc(F)cc2)nc2c(N3CCC(N(C)C)C3)nc(C)nc21 (stereo not given)	6%	x	x	x	x	x
Cc1ccc(/C=C/C2=Cc3c(sc(NC(=O)CSc4n[nH]c(N)n4)c3C#N)C(C)(C)C2)o1	2.5µM*	8.9µM*	x	u	u	x
COc1ccccc1OCC(=O)NCCCN1CCOCC1	20%	19%	14%	x	3%	-8%
CCN1CCN(Cc2ccc(NC(=O)c3cc(NC(=O)c4cc(C)on4)cc(OC)c3)cc2C(F)(F)F)CC1	-5%	45µM*	25%	-8%	u	u
COc1cc(/C=C(/C#N)c2nc3ccccc3[nH]2)ccc1OCC(=O)Nc1ccccc1C(C)C	-2%	27%[0.501 µM]	18%	-6%	50µM*	-16%
CC(C)CCC1CC(CSC(=N)N)OC1=O (stereo not given)	-16%	6%[59 µM]	62%	x	0%	-12%[57.1 µM]
COc1ccccc1Cn1cc(C(=O)c2ccc(C)cc2)c(=O)c2cc(C)ccc21	x	4%[59 µM]	63%	x	3%	-6%
CN1C(=O)N(CC(=O)Nc2cccc(S(=O)(=O)N(C)c3ccccc3)c2)C(=O)C12CCCCC2	x	56µM*	3%	-12%	5%	-28%
O=C(O)c1cccc2[nH]c(C(F)(F)F)nc12	-11%	40µM*	-8%	9%	56µM*	32µM*
Cc1cc(C)n2nc(C(=O)OCC(=O)c3ccc(F)cc3)nc2n1	x	56µM*	13%	6%	-6%	-17%
O=c1c(S(=O)(=O)c2cccc(Cl)c2)cn(Cc2ccccc2)c2cc(N3CCOCC3)c(F)cc12	x	-2%[59 µM]	37%	x	3%	-6%
O=C(CCCN1C(=O)c2cccnc2C1=O)Nc1ccc(Br)cc1	7%	-17%	24%	-23%	-25%	-16%
O=C(O)c1c[nH]c2c([N+](=O)[O-])cccc2c1=O	x	x	79µM*	x	x	20µM*
